# Source: PMC7862700, “An all-to-all approach to the identification of sequence-specific readers for epigenetic DNA modifications on cytosine”
# Columns and labels:
# Assay in all cases: DAPPL (digital affinity profiling via proximity ligation, sequencing); 10 mM Tris-HCl pH 7.5, 50 mM NaCl, 1 mM DTT, 4% glycerol, room temperature, 30 min; GST-TFs on glutathione beads, 16-mer random dsDNA library, 0.1% formaldehyde crosslink after washing; high values mean tight binding
# FLI1 = biological target: T1, FLI1 (Homo sapiens, UniProt Q01543 1-452); details: protein: recombinant; tags: N-terminal GST; dsDNA, one strand shown
# T1 sequence: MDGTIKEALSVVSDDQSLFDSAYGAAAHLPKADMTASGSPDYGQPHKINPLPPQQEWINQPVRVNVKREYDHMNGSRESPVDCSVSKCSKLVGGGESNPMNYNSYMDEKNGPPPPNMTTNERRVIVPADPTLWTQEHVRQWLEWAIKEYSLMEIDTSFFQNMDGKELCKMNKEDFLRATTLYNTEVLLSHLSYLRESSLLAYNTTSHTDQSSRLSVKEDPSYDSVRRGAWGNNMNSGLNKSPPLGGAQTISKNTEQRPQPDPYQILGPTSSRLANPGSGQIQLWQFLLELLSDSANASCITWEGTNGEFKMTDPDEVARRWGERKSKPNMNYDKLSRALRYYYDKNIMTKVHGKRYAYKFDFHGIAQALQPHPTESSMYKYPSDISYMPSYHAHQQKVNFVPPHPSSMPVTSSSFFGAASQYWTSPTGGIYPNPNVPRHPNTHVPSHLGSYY
# In short: (§1)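 Pools of DNA-barcoded human transcription factors, expressed in yeast as GST fusions on glutathione beads and combined with a tag-only sample, were incubated with 200 nmole of a 16-mer random double-stranded DNA library. Incubation took 30 min at room temperature in Tris/NaCl/DTT/glycerol buffer and was followed by washing, 0.1% formaldehyde crosslinking, proximity ligation (BsaI/T4 ligase, 1 h, 37 °C), PCR amplification and sequencing on an Illumina NextSeq500. Binding signal is the ratio of a hexamer's read frequency for a factor to its frequency for the tag-only sample.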
# ELK1 = biological target: T2, ELK1 (Homo sapiens, UniProt P19419 1-428); details: protein: recombinant; tags: N-terminal GST; dsDNA, one strand shown
# T2 sequence: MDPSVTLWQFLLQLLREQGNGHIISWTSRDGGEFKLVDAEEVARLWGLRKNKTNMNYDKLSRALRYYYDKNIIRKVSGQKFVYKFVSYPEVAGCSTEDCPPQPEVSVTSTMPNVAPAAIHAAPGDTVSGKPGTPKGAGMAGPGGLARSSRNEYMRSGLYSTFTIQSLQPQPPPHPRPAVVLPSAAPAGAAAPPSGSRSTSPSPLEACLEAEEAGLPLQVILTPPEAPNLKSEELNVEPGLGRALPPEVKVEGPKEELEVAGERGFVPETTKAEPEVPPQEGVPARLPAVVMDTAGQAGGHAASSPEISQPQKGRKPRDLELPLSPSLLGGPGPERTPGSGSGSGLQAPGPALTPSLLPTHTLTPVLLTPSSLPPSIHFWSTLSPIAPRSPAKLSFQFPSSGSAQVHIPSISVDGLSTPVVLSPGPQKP
# In short: as §1
# GABPA = biological target: T3, GABPA (Homo sapiens, UniProt Q06546 1-454); details: protein: recombinant; tags: N-terminal GST; dsDNA, one strand shown
# T3 sequence: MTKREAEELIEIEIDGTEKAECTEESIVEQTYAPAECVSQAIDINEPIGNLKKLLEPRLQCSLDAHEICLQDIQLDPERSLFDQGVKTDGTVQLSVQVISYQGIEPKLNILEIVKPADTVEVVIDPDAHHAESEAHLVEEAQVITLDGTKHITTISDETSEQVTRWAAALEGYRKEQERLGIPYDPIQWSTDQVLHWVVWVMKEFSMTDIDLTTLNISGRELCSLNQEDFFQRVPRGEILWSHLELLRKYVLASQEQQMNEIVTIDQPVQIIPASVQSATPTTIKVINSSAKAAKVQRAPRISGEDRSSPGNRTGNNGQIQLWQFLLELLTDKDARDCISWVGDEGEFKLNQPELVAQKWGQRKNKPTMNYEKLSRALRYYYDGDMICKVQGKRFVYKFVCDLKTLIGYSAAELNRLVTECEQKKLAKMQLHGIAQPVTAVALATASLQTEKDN
# In short: as §1
# ERG = biological target: T4, ERG (Homo sapiens, UniProt P11308 1-479); details: protein: recombinant; tags: N-terminal GST; dsDNA, one strand shown
# T4 sequence: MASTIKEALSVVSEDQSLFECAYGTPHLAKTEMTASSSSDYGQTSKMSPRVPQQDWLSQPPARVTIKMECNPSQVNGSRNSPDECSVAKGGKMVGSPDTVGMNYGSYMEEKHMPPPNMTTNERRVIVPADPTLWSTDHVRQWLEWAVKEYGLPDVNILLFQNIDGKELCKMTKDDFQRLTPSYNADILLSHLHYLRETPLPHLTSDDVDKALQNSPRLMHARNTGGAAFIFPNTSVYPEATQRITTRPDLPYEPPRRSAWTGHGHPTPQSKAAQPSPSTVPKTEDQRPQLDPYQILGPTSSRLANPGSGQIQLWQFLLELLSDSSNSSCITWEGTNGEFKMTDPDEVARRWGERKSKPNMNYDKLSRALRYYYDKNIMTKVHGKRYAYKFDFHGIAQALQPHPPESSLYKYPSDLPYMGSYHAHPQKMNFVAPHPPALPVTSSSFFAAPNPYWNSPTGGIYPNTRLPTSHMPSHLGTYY
# In short: as §1
# ELF1 = ELF1 (Homo sapiens, UniProt P32519 1-619); details: protein: recombinant; tags: N-terminal GST; dsDNA, one strand shown
# Sequence of ELF1 (P32519 whole entry): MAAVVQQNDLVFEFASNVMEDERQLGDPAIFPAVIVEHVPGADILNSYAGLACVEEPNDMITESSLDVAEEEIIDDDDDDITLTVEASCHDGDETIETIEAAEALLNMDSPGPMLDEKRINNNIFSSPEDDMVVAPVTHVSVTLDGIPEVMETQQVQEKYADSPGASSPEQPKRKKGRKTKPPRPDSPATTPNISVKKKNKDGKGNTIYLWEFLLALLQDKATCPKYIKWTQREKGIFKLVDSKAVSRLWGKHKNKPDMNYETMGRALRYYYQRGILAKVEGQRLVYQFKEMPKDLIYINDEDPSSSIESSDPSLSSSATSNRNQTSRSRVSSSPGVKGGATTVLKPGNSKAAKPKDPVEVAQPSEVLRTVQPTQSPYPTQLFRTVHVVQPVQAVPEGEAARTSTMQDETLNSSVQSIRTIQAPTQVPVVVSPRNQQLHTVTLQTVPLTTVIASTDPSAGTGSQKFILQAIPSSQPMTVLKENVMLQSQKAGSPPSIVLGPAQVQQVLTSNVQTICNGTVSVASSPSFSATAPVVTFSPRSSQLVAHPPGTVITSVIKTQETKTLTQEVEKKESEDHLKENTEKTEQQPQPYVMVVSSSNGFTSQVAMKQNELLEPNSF
# In short: as §1
# EHF = biological target: T5, EHF (Homo sapiens, UniProt Q9NZC4 1-300); details: protein: recombinant; tags: N-terminal GST; dsDNA, one strand shown
# T5 sequence: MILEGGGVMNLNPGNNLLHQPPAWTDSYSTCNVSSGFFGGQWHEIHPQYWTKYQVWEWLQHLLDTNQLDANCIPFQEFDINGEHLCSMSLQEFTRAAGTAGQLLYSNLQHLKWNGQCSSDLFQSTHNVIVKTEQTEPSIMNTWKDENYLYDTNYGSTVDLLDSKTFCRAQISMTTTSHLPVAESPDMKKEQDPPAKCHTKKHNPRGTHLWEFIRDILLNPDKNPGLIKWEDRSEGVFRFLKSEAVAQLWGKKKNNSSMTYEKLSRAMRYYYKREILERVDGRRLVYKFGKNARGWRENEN
# In short: as §1
# SPI1 = SPI1 (Homo sapiens, UniProt P17947 1-270); details: protein: recombinant; tags: N-terminal GST; dsDNA, one strand shown
# In short: as §1
# SPIB = SPIB (Homo sapiens, UniProt Q01892 1-262); details: protein: recombinant; tags: N-terminal GST; dsDNA, one strand shown
# Sequence of SPIB (Q01892 whole entry): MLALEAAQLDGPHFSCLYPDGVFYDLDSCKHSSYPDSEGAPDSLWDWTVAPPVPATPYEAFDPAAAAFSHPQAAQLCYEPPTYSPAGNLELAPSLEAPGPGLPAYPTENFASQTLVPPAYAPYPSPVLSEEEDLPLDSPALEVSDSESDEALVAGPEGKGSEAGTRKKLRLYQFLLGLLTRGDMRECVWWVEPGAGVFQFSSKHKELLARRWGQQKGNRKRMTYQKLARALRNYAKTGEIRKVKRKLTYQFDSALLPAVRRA
# In short: as §1
# ELK3 = biological target: T6, ELK3 (Homo sapiens, UniProt P41970 1-407); details: protein: recombinant; tags: N-terminal GST; dsDNA, one strand shown
# T6 sequence: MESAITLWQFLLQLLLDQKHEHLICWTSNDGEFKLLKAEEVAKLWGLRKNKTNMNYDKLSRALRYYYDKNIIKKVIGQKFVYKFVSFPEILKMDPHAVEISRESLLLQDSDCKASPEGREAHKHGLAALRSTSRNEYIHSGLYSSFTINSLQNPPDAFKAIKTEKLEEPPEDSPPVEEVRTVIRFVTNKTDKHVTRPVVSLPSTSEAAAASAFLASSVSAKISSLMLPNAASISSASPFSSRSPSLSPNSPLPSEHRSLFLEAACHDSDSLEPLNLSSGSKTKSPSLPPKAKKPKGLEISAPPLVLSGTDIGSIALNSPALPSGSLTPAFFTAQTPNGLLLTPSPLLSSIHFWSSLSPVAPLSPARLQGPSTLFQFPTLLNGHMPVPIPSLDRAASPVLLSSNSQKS
# In short: as §1
# FEV = biological target: T7, FEV (Homo sapiens, UniProt Q99581 1-238); details: protein: recombinant; tags: N-terminal GST; dsDNA, one strand shown
# T7 sequence: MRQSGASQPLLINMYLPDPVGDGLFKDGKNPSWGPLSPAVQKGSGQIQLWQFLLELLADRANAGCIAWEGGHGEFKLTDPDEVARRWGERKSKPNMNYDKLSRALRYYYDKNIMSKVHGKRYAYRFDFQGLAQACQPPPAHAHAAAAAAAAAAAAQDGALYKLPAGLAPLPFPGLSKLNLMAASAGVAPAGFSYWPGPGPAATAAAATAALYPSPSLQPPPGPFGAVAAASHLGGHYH
# In short: as §1
# ETV5 = ETV5 (Homo sapiens, UniProt P41161 1-510); details: protein: recombinant; tags: N-terminal GST; dsDNA, one strand shown
# Sequence of ETV5 (P41161 whole entry): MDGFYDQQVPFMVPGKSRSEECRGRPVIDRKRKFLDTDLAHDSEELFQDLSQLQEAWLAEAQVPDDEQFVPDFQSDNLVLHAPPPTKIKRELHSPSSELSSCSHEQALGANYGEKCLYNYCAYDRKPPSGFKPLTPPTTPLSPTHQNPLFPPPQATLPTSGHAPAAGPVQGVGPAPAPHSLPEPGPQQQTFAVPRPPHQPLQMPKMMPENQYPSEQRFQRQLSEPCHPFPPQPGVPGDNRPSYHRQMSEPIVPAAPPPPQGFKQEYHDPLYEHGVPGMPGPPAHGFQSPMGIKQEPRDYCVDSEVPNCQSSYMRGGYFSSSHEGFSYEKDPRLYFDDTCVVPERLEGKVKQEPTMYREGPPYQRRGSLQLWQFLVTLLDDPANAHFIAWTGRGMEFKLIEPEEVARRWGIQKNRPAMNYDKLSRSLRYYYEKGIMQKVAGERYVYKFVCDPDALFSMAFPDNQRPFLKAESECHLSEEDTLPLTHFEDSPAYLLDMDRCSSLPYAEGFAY
# In short: as §1
# HSF1 = HSF1 (Homo sapiens, UniProt Q00613 1-529); details: protein: recombinant; tags: N-terminal GST; chain copies: 3; dsDNA, one strand shown
# Sequence of HSF1 (Q00613 whole entry): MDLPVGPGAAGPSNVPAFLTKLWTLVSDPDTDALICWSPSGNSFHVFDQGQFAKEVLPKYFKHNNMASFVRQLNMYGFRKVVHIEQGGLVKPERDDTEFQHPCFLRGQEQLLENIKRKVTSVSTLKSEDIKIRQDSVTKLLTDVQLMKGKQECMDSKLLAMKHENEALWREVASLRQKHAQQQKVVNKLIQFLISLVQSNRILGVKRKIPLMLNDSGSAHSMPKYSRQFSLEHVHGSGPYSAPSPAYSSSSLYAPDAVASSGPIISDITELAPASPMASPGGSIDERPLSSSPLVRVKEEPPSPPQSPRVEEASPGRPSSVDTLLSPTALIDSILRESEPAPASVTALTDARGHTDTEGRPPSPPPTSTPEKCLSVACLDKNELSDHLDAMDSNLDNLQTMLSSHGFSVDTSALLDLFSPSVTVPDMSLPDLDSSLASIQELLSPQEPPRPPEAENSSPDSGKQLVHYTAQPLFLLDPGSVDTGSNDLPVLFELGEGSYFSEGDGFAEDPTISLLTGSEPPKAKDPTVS
# In short: as §1
# SPIC = biological target: T8, SPIC (Homo sapiens, UniProt Q8N5J4 1-248); details: protein: recombinant; tags: N-terminal GST; dsDNA, one strand shown
# T8 sequence: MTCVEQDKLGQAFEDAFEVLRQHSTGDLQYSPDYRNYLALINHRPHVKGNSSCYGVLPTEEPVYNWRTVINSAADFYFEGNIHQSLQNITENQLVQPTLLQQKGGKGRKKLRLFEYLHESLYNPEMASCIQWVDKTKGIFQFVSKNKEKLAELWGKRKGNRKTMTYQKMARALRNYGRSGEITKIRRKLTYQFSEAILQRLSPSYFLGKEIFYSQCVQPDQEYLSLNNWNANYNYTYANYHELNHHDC
# In short: as §1
# ELF4 = ELF4 (Homo sapiens, UniProt Q99607 1-663); details: protein: recombinant; tags: N-terminal GST; dsDNA, one strand shown
# Sequence of ELF4 (Q99607 whole entry): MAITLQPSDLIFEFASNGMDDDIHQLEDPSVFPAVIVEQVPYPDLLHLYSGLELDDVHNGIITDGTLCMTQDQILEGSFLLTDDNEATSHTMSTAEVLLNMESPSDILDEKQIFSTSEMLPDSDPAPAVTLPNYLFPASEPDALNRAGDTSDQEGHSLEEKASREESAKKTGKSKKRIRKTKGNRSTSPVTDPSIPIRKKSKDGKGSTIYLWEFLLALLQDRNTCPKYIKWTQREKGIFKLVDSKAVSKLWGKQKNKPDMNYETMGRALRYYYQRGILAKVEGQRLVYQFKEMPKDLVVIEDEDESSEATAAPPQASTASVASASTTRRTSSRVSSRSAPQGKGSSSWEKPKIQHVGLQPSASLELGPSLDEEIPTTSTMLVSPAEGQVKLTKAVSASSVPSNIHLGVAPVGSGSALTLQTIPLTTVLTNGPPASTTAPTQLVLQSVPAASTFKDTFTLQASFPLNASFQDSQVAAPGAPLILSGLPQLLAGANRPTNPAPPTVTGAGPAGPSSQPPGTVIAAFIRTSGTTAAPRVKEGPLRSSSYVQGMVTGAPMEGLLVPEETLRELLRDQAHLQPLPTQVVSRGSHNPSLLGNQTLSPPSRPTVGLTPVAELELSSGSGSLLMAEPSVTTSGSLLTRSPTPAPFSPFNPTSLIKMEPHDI
# In short: as §1
# ELK4 = biological target: T9, ELK4 (Homo sapiens, UniProt P28324-2 1-405); details: protein: recombinant; tags: N-terminal GST; dsDNA, one strand shown
# T9 sequence: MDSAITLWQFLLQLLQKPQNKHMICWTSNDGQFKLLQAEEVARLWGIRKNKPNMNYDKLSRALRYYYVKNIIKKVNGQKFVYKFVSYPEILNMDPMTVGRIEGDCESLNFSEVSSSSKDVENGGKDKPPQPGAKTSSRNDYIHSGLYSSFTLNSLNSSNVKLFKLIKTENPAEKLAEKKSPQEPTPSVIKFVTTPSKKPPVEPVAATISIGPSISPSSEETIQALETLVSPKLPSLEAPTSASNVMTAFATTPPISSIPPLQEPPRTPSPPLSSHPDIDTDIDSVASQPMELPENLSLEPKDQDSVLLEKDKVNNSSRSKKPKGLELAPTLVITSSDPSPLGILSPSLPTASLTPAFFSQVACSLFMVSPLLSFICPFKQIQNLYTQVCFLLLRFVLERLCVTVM
# In short: as §1
# ETV2 = biological target: T10, ETV2 (Homo sapiens, UniProt O00321 1-342); details: protein: recombinant; tags: N-terminal GST; dsDNA, one strand shown
# T10 sequence: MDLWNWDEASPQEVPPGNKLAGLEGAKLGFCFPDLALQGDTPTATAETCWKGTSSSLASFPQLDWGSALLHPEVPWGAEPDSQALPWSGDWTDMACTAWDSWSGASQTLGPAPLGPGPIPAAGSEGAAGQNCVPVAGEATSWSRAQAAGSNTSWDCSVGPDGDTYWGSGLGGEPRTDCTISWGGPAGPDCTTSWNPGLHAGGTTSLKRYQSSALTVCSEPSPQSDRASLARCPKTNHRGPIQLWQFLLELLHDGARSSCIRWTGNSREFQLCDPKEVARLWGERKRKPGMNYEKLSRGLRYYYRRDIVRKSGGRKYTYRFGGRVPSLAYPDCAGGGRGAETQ
# In short: as §1
# ELF3 = biological target: T11, ELF3 (Homo sapiens, UniProt P78545 1-371); details: protein: recombinant; tags: N-terminal GST; dsDNA, one strand shown
# T11 sequence: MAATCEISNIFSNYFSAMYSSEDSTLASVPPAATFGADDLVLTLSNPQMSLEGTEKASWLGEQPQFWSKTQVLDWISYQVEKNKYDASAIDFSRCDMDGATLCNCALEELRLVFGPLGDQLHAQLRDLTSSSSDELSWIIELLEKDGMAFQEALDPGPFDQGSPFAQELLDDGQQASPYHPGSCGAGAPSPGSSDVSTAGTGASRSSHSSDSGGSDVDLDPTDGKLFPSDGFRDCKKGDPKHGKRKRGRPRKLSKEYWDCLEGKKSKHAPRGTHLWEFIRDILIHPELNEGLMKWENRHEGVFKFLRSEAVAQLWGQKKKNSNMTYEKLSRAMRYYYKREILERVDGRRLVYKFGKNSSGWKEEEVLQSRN
# In short: as §1
# CRX = CRX (Homo sapiens, UniProt O43186 1-299); details: protein: recombinant; tags: N-terminal GST; dsDNA, one strand shown
# Sequence of CRX (O43186 whole entry): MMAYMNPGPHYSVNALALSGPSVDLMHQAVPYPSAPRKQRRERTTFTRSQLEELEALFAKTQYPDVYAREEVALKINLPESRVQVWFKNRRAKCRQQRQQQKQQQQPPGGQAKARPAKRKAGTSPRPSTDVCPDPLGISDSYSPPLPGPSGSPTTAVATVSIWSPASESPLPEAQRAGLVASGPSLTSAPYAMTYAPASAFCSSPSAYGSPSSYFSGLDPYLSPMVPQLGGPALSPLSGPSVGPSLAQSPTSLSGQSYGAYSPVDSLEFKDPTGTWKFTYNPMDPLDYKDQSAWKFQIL
# In short: as §1
# ETV1 = ETV1 (Homo sapiens, UniProt P50549 1-477); details: protein: recombinant; tags: N-terminal GST; dsDNA, one strand shown
# Sequence of ETV1 (P50549 whole entry): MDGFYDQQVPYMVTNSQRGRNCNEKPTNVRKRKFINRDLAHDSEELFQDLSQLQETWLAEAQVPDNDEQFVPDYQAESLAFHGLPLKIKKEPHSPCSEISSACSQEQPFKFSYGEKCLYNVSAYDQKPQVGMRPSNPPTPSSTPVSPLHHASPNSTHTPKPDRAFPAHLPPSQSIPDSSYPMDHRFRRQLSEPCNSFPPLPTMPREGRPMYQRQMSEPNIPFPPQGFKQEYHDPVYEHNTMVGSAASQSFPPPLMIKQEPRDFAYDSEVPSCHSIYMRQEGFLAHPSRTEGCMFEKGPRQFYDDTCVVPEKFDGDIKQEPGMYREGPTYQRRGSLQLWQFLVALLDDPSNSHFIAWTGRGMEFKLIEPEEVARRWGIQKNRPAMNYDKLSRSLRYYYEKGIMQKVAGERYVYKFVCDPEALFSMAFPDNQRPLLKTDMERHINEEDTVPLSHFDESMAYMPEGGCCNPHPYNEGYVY
# In short: as §1
sequence,measurement,setting,value
GCCTCG,binding signal,FLI1,"1.41 fold enrichment (6-mer frequency, TF over GST control)"
same,binding signal,ELK1,"1.26 fold enrichment (6-mer frequency, TF over GST control)"
same,binding signal,GABPA,"1.34 fold enrichment (6-mer frequency, TF over GST control)"
same,binding signal,ERG,"1.45 fold enrichment (6-mer frequency, TF over GST control)"
same,binding signal,ELF1,"1.42 fold enrichment (6-mer frequency, TF over GST control)"
same,binding signal,EHF,"1.3 fold enrichment (6-mer frequency, TF over GST control)"
same,binding signal,SPI1,"1.21 fold enrichment (6-mer frequency, TF over GST control)"
same,binding signal,SPIB,"1.19 fold enrichment (6-mer frequency, TF over GST control)"
same,binding signal,ELK3,"1.26 fold enrichment (6-mer frequency, TF over GST control)"
same,binding signal,FEV,"1.25 fold enrichment (6-mer frequency, TF over GST control)"
same,binding signal,ETV5,"1.33 fold enrichment (6-mer frequency, TF over GST control)"
same,binding signal,HSF1,"1.31 fold enrichment (6-mer frequency, TF over GST control)"
same,binding signal,SPIC,"1.07 fold enrichment (6-mer frequency, TF over GST control)"
same,binding signal,ELF4,"1.38 fold enrichment (6-mer frequency, TF over GST control)"
same,binding signal,ELK4,"1.32 fold enrichment (6-mer frequency, TF over GST control)"
same,binding signal,ETV2,"1.06 fold enrichment (6-mer frequency, TF over GST control)"
same,binding signal,ELF3,"1.33 fold enrichment (6-mer frequency, TF over GST control)"
same,binding signal,CRX,"1.08 fold enrichment (6-mer frequency, TF over GST control)"
same,binding signal,ETV1,"1.26 fold enrichment (6-mer frequency, TF over GST control)"
